Screening data (PubChem BioAssay)
Most compounds without a hit are left out; they make up all but 0.9% or so of the library.
RXFP1 agonist = activates the human relaxin receptor RXFP1; Q9HBX9; HEK293T-RXFP1 cAMP TR-FRET, 30 min; response scale: percent of porcine relaxin response, buffer zero; Potency, µM (top dose mostly 57.5 µM), for inactives: at the highest dose activation, hits mostly activators; 370,000 tested, 0.3% active; active = well fitted activation curve with a large enough effect; inconclusive = small, poorly fitted or top-dose-only effect; also: potency is read from the fitted curve at half-maximal effect; % is scaled to controls: 0 for no effect and ±100 for the full control effect; nearly all actives have a fitted effect of over 60% in size
Target sequence (Q9HBX9 whole entry, looked up): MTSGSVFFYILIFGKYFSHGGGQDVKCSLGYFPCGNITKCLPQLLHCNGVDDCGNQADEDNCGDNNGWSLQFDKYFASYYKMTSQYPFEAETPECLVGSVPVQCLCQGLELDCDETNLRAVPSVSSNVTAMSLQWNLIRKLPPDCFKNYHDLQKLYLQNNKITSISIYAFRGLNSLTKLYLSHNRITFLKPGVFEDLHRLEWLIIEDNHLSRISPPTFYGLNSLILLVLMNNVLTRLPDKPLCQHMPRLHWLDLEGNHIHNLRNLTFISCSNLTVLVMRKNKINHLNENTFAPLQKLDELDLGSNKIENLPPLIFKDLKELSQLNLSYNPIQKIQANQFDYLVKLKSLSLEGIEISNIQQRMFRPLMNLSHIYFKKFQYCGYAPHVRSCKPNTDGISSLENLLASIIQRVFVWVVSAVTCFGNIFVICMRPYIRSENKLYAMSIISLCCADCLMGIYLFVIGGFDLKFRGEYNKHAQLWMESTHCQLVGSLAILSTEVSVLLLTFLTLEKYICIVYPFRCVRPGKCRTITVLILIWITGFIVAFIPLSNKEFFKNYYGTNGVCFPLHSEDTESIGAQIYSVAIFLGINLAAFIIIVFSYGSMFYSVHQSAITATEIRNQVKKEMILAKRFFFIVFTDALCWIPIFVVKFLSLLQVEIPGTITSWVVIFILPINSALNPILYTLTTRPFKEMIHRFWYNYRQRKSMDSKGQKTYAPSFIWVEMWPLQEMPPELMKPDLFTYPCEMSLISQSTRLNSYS
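Agonist response is measured as cAMP accumulation in an RXFP1-transfected HEK293T line under PDE4 inhibition. Values are scaled between buffer-only and 29 nM porcine relaxin, and EC50s come from standard Hill equation fits.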
gsp agonist = activates gsp, the McCune-Albright syndrome mutation; gsp mutant cells, cAMP HTRF, 30 min; Potency, µM (doses to about 76.9 µM), for inactives: at the top dose activation (cAMP increase), usual class: activators; 340,000 tested, 0.13% active; AID 624287; active = well fitted activation curve with a large enough effect; inconclusive = small, poorly fitted or top-dose-only effect, or another doubt; inactive = no such curve, though single readings can be large or run the other way; cell line not stated here;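 also: phosphodiesterase inhibitor Ro 20-1724 added with compounds to block cAMP breakdown; potency is read from the fitted curve at half-maximal effect; nearly all actives have a fitted effect of over 60% in size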
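Cells stably selected in G418 were plated at 2000/well, grown 16-24 hr, then given compounds in DMSO with the PDE inhibitor […] (300 uM solution added) for 30 min at 37C; cAMP was read by HTRF.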
RXFP1 antagonist = antagonists of human relaxin receptor RXFP1; HEK293-RXFP1, relaxin-stimulated cAMP HTRF, 30 min; stronger effect = lower value; 350,000 tested, 0.59% active; activity change, negative = inhibition, % at 57.5 µM;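 active = activity change of -60% or lower, but not beyond a set lower limit; inconclusive = change between -60% and -40%, or beyond the set limit; inactive = change above -40%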; also: % is scaled to controls: 0 for no effect and ±100 for the full control effect
gsp antagonist = gsp mutant antagonism | gsp-mutant cells, cAMP HTRF, 30 min | Potency, µM (top dose mostly 76.9 µM), inactives show at the top dose activity change, negative = inhibition, most hits filed as inhibitors | 340,000 tested, 0.4% active | AID 624288; calls by dose curve; cell line not stated here;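 also: intracellular cAMP measured with PDE inhibitor Ro 20-1724 present during compound exposure; potency is read from the fitted curve at half-maximal effect; % is scaled to controls: 0 for no effect and ±100 for the full control effect; nearly all actives have a fitted effect of over 65% in size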
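HTRF cAMP measurement after 30 min RT detection following 30 min, 37C compound treatment alongside […] (added as 300 uM solution) in G418-selected cells seeded at 2000/well and grown 16–24 h.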
The depositor's hits bear a star; ? = inconclusive; / = no result given; [ ] = another dose, or the depositor's remark.

SMILES | RXFP1 agonist | gsp agonist | RXFP1 antagonist | gsp antagonist
COc1ccc(N2CCN(S(=O)(=O)c3ccc4c(c3)CC(C)N4C(C)=O)CC2)cc1 (configuration not stated) | 1% | / | -9 | /
COc1ccccc1N1CCN(C(=S)Nc2ccc(S(=O)(=O)N3CCOCC3)cc2)CC1 | 2% | 4%[15.4 µM] | -5 | 32µM*
CC1(C)SC2C(NC(=O)C(c3ccccc3)S(=O)(=O)O)C(=O)N2C1C(=O)O (configuration not stated) | / | / | -10 | /
CCOc1cc(-c2ccc(OC(=O)c3ccc(OC)cc3)c(OC)c2)cc(=O)c2c(C)oc(C)c12 | 0% | / | -17 | /
CN(C)c1ccc(C(C(=O)NCC2CCCO2)N(C(=O)c2snc(C(N)=O)c2N)c2ccccc2)cc1 (configuration not stated) | ? | ? | 4 | 10%
CC(OC(=O)/C(C#N)=C/c1ccc(N(C)C)cc1)C(=O)N(C)c1ccccc1 (configuration not stated) | -1% | -34% | -2 | 25µM*
CC1CCCCC1NC(=O)CCn1c(=S)[nH]c2ccccc2c1=O (configuration not stated) | / | -1% | -13 | /
COc1cc(NC(=O)CC2C(=O)OCCN2Cc2ccccc2)cc(OC)c1 (configuration not stated) | 3% | / | -3 | /
CCOC(=O)c1[nH]cnc1C(=O)Nc1ccccc1 | 14% | 3%[15.4 µM] | -5 | /
COc1cccc2c1cc1c(=O)n(CC(=O)N3CCN(c4ccccc4F)CC3)nc(C)n12 | -2% | / | 6 | /
O=C1CC(c2ccc(Br)cc2)c2c(ccc3ccccc23)N1 (configuration not stated) | 2% | / | ? | /
O=[N+]([O-])c1ccc2nc(-c3ccc(Cl)cc3)[nH]c2c1 | 0% | -5% | -30 | 35µM*
CC(C)(C)[C@H](NC(=O)c1ccc(N)c(Cl)c1)C(=O)N1CCC[C@H]1C(=O)N[C@H](C#N)Cc1nn[nH]n1 | 0% | / | / | /
CCOc1ccccc1OCC1CNCCO1 (configuration not stated) | / | / | -4 | /
O=C(Cc1ccc(Cl)cc1)N/N=C/c1ccccc1 | 0% | 6% | 23 | 6%
COc1ccc(CSc2nc(O)cc(=O)n2CC(C)C)cc1F | 0% | -2%[15.4 µM] | -15 | /
COc1ccc(NC(=O)CCCc2nnc3n(C)c(=O)c4sccc4n23)cc1 | 16µM* | ? | 4 | 10%
CCOC(=O)c1cccc(NC(=O)CCc2nnc3ccc(N4CCCCC4)nn23)c1 | 9% | 35µM* | 24 | -10%
CCOC(=O)CNC(=S)N(Cc1ccco1)Cc1ccccc1Cl | 0% | -7% | 1 | 40µM*
CCC(NC(=O)Nc1nnc(C(F)(F)F)s1)(C(F)(F)F)C(F)(F)F | 1% | 0% | -2 | 4.5µM*
O=C1/C(=C/c2ccc(C(=O)O)cc2)CCC/C1=C\c1ccc(C(=O)O)cc1 | 1% | -2% | / | 4%
CCc1nnc(NC(=O)CSc2nccn2Cc2ccc(F)cc2)s1 | 2% | / | / | /
CCOc1cc(/C=C2\CN(C)C/C(=C\c3ccc(O)c(OCC)c3)C2=O)ccc1O | 0% | -12% | -13 | -20%
CCOC(=O)c1ccc(Nc2nnc(C(C)(C)C)c(=O)[nH]2)cc1 | 1% | 2% | -10 | 40µM*
NC(=O)NC1N=C([O][Al])NC1=O (configuration not stated) | / | / | 5 | /
SMILES | RXFP1 agonist | gsp agonist | RXFP1 antagonist | gsp antagonist
C=CCNC(=S)Nc1sc2c(c1C(=O)OCC)CC(C(C)C)OC2 (configuration not stated) | 2% | ? | -96* | 8%
O=C(Nc1nc(-c2ccccc2)cs1)c1cccc([N+](=O)[O-])c1 | 2% | 6% | -21 | 50µM*
Cc1cccc(-c2nc(CSCC(=O)N3CCN(c4cccc(C)c4C)CC3)c(C)o2)c1 | -1% | / | -14 | /
CCc1noc(-c2ccc(N(C)Cc3ccc(OC)cc3)c([N+](=O)[O-])c2)n1 | 4% | / | / | /
O=C(CN1CCCCC1)Nc1c2c(nc3ccccc13)N(c1ccccc1)CC2 | 25µM* | ? | 48 | 12%
c1ccc2[nH]c(CSc3ncnc4c3oc3ccccc34)nc2c1 | 25µM* | 31% | -14 | 34%
CS(=O)(=O)c1nc(-c2ccccc2)cc(C(F)(F)F)n1 | 1% | 0%[15.4 µM] | -106* | 18%
CSc1ncc(Cl)c(C(=O)Nc2nnc(SC/C=C/c3ccccc3)s2)n1 | -1% | ? | -32 | 35µM*
Cc1ccc(S(=O)(=O)NCCC(=O)N2CCN(S(=O)(=O)c3cccc(F)c3)CC2)cc1C | 0% | 18%[15.4 µM] | -67* | -20%
Cc1cc(-c2ccccc2)nc(SCc2ccc(C(=O)O)cc2)n1 | 0% | -33% | -3 | 35µM*
Cc1ccc(S(=O)(=O)c2c(Nc3ccccc3)sc(C(=O)c3ccc4c(c3)OCO4)c2N)cc1 | 1% | / | / | /
Cc1ccc(S(=O)(=O)c2cc3c(=O)n4ccccc4nc3n(C3CCCC3)c2=N)cc1 | -1% | -33% | -84* | -3%
COc1ccc(NC(=O)Cn2c(=O)n(Cc3ccccc3Cl)c(=O)c3cc(OC)c(OC)cc32)cc1OC | 25µM* | / | / | /
CC(C)CC(=O)NC(=S)Nc1ccccc1F | 1% | -18% | -11 | 11%
Cc1cc(O)c(CN2CCN(c3ccccc3)CC2)c2oc(=O)cc(C)c12 | 18µM* | / | -8 | /
O=C(/C=C/c1ccco1)Nc1sc2c(c1C(=O)O)CCC2 | 0% | 3% | 10 | 40µM*
CC(C)(CNC(=S)NCCc1ccccc1)CNC(=S)NCCc1ccccc1 | 1% | -3% | -3 | 35µM*
CCN(CC)CC(=O)Oc1ccc(NC(C)=O)cc1 | / | / | 10 | /
COc1ccccc1/C=C1\SC(=S)N(NS(=O)(=O)c2ccc(C)cc2)C1=O | 4% | ? | -1 | ?
CC1Cc2cc(/C(O)=C3/C(=O)C(=O)N(CCN4CCOCC4)C3c3cccc(Cl)c3)ccc2O1 (configuration not stated) | 22% | ? | 19 | -1%
COc1ccc(N(C(=O)c2ccncc2)S(=O)(=O)c2ccc(Cl)cc2)cc1 | 3% | ? | -23 | 50µM*
Cc1ccc(N(C(=O)c2cccc(C)c2)S(=O)(=O)c2ccc(Cl)cc2)cc1 | 1% | / | -20 | /
CC(C)NC(=O)c1ccc(CSc2nc3ccncc3n2Cc2cccc(F)c2)cc1 | 0% | / | -9 | /
O=C(O)CN1C(=O)/C(=C2\C(=O)N(Cc3ccccc3Cl)c3ccccc32)SC1=S | 3% | -1%[15.4 µM] | 30 | 9%
Oc1cccc(-c2c3nc(c(-c4cccc(O)c4)c4ccc([nH]4)c(-c4cccc(O)c4)c4nc(c(-c5cccc(O)c5)c5ccc2[nH]5)CC4)C=C3)c1 | / | / | -100* | /
C=CCNc1ncnc2c1ncn2C1OC(CO)C(O)C1O (configuration not stated) | 25µM* | 25% | 0 | 4%
COc1ccc2[nH]c3c(=O)n(CCCCC(=O)NCCN4CCCC4)c(=S)[nH]c3c2c1 | 5% | 4% | ? | -8%
Cc1oc2ncn(C)c(=O)c2c1C(=O)N1CCN(c2ccccc2)CC1 | 20% | / | / | /
Cc1ccc2scc(N3CCCCC3C)c(=O)c2c1 (configuration not stated) | 0% | / | 0 | /
CC(C)(C)OC(=O)CNC(=O)c1[nH]cnc1C(=O)NCCCCCNC(=O)OC(C)(C)C | 1% | -2% | / | 35µM*
